These results are taken from PubChem BioAssay.

Molecules are shown by their SMILES.

The experiment is described as follows: EMT-state selective cytotoxicity in co-culture – imaging, PC-3E GFP, TEM4-18 mCherry, primary screen (AID 1345086).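 Note: cells exposed to compound for 72 h before imaging.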 To be noted: PC-3E GFP / TEM4-18 mCherry co-culture, imaging cell counts; measured here: mesenchymal TEM4-18 mCherry cell survival; at 1 µM.
In turn, `O=C(Nc1ccc(Cl)cc1)Nc1ccc(CO)cc1` registered a normalised cell number of 1.11.
With `C[C@H]1C[C@H]2C(=O)O[C@H]([C@@H](C)CCCC[C@@H](C)O)C[C@@H](O)[C@H](C)C(=O)NC(Cc3ccccc3)C(=O)N2C1` (stereo not given in full) the figure was 1.05; with `C[C@H]1[C@H](OC(=O)CCC(=O)O)O[C@@H]2O[C@]3(C)CC[C@H]4[C@H](C)CC[C@@H]1[C@@]24OO3`, 0.55.
Then `O=C(O)C(O)[C@H](O)[C@H](O)[C@H](O)[C@H](O)CO` (stereo not given in full), with 1.37; and `CC1CN(c2c(F)c(N)c3c(=O)c(C(=O)O)cn(C4CC4)c3c2F)C[C@H](C)N1` (stereo not given in full), with 1.02; and `O=C1CC[C@]23/C=C/C(=O)NCCCCNCCCNC(=O)/C=C/c4ccc(c2c4)O[C@@H]3C1`, with 0.89.
Regarding `COC(=O)C[C@H]1C2(C)CC34OC5(C)O[C@]6(C7/C(=C(/OC)C(C)C)C(=O)O[C@@H](c8ccoc8)[C@]7(C)C(OC(=O)C(C)C)[C@@H](OC)[C@]6(O5)C13C)[C@H](OC)[C@@]4(OC)C2OC(C)=O` (stereo not given in full), the normalised cell number is 1.
Then `CC(C)(C)[Si](C)(C)OCC1O[C@H](Sc2ccccc2)[C@H]2NC(=O)O[C@H]2C1O` (stereo not given in full), with 1.05; and `COc1c(F)c(F)cc2c(=O)c(C(=O)NO)cn(C3CC3)c12`, with 1.04; and `C[C@@H]1OC(O[C@H]2[C@H](O)[C@@H](O)[C@H](OC[C@H]3O[C@@H](OC(=O)[C@]45CCC(C)(C)CC4C4=CCC6[C@@]7(C)CC[C@H](OC8OC[C@H](O)[C@H](O)[C@H]8OC8O[C@@H](C)[C@H](O)[C@@H](O)[C@H]8O)[C@@](C)(CO)C7CC[C@@]6(C)[C@]4(C)CC5)[C@H](O)[C@@H](O)[C@@H]3O)O[C@@H]2CO)[C@H](O)[C@H](O)[C@H]1O` (stereo not given in full), with 0.93.
